# In the supplement of paper PMC8728848:
# This excerpt belongs to a sample that is enriched for the strongest signals.
# Assays:
# Experiment in all cases: glycan array binding signal (z-score within array); higher = stronger binding
# Conditions in all cases: glycan notation: IUPAC condensed, linker removed; mutation: D22R
# [1] = molecular target: Fuc(a1-2)Gal(b1-3)GlcNAc(b1-3)GalNAc
# In short: (§1)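 Arrays were curated from the Consortium for Functional Glycomics database, 3228 in total, and kept only where the protein sequence was available. Binding is expressed as a within-array Z-score. This score was averaged across arrays of the same protein sequence at different concentrations or buffers and across linkers, and negative values can be read as non-binding.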
# [2] = molecular target: Fuc(a1-2)Gal(b1-3)[Fuc(a1-4)]GlcNAc(b1-2)Man(a1-3)[Fuc(a1-2)Gal(b1-3)[Fuc(a1-4)]GlcNAc(b1-2)Man(a1-6)]Man(b1-4)GlcNAc(b1-4)[Fuc(a1-6)]GlcNAc(b1-4)[Fuc(a1-6)]GlcNAc
# In short: as §1
# Fuc(a1-2)Gal(b1-4)GlcNAc = molecular target: Fuc(a1-2)Gal(b1-4)GlcNAc
# In short: as §1
# [3] = molecular target: Fuc(a1-2)Gal(b1-4)GlcNAc(b1-2)Man
# In short: as §1
# [4] = molecular target: Fuc(a1-2)[Gal(a1-3)]Gal(b1-4)GlcNAc(b1-3)GalNAc
# In short: as §1
# [5] = molecular target: Fuc(a1-2)[GalNAc(a1-3)]Gal(b1-3)GalNAc(b1-3)Gal(a1-4)Gal(b1-4)Glc
# In short: as §1
# [6] = molecular target: Fuc(a1-2)[GalNAc(a1-3)]Gal(b1-4)Glc
# In short: as §1
# [7] = molecular target: Fuc(a1-2)[GalNAc(a1-3)]Gal(b1-4)GlcNAc(b1-3)Gal(b1-4)GlcNAc
# In short: as §1
# [8] = molecular target: Fuc(a1-3)[Gal(b1-4)]GlcNAc6S
# In short: as §1
# Gal(a1-2)Gal = molecular target: Gal(a1-2)Gal
# In short: as §1
# Gal(b1-3)Gal = molecular target: Gal(b1-3)Gal
# In short: as §1
# Gal(b1-3)GalNAc(b1-3)Gal = molecular target: Gal(b1-3)GalNAc(b1-3)Gal
# In short: as §1
# [9] = molecular target: Gal(b1-3)GlcNAc(b1-3)Gal(b1-4)GlcNAc(b1-2)[Gal(b1-3)GlcNAc(b1-3)Gal(b1-4)GlcNAc(b1-6)]Man(a1-6)[Gal(b1-3)GlcNAc(b1-3)Gal(b1-4)GlcNAc(b1-2)Man(a1-3)]Man(b1-4)GlcNAc(b1-4)[Fuc(a1-6)]GlcNAc
# In short: as §1
# [10] = molecular target: Gal(b1-3)GlcNAc(b1-3)Gal(b1-4)GlcNAc(b1-3)Gal(b1-4)GlcNAc(b1-2)[Gal(b1-3)GlcNAc(b1-3)Gal(b1-4)GlcNAc(b1-3)Gal(b1-4)GlcNAc(b1-6)]Man(a1-6)[Gal(b1-3)GlcNAc(b1-3)Gal(b1-4)GlcNAc(b1-3)Gal(b1-4)GlcNAc(b1-2)Man(a1-3)]Man(b1-4)GlcNAc(b1-4)[Fuc(a1-6)]GlcNAc
# In short: as §1
# [11] = molecular target: Gal(b1-4)GlcNAc(a1-6)Gal(b1-4)GlcNAc
# In short: as §1
# [12] = molecular target: Gal(b1-4)GlcNAc(b1-2)Man(a1-3)[GlcNAc(b1-2)Man(a1-6)]Man(b1-4)GlcNAc(b1-4)GlcNAc
# In short: as §1
# [13] = molecular target: Gal(b1-4)GlcNAc(b1-2)Man(a1-6)[GlcNAc(b1-2)Man(a1-3)]Man(b1-4)GlcNAc(b1-4)GlcNAc
# In short: as §1
# [14] = molecular target: Gal(b1-4)GlcNAc(b1-3)Gal(b1-3)GalNAc
# In short: as §1
# [15] = molecular target: Gal(b1-4)GlcNAc(b1-3)Gal(b1-4)GlcNAc(b1-2)Man(a1-3)[Gal(b1-4)GlcNAc(b1-3)Gal(b1-4)GlcNAc(b1-2)Man(a1-6)]Man(b1-4)GlcNAc(b1-4)GlcNAc
# In short: as §1
# [16] = molecular target: Gal(b1-4)GlcNAc(b1-3)Gal(b1-4)GlcNAc(b1-2)[Gal(b1-4)GlcNAc(b1-3)Gal(b1-4)GlcNAc(b1-6)]Man(a1-6)[Gal(b1-4)GlcNAc(b1-3)Gal(b1-4)GlcNAc(b1-2)Man(a1-3)]Man(b1-4)GlcNAc(b1-4)[Fuc(a1-6)]GlcNAc
# In short: as §1
# [17] = molecular target: Gal(b1-4)GlcNAc(b1-3)Gal(b1-4)GlcNAc(b1-3)Gal(b1-4)GlcNAc(b1-2)Man(a1-3)[Gal(b1-4)GlcNAc(b1-3)Gal(b1-4)GlcNAc(b1-3)Gal(b1-4)GlcNAc(b1-2)Man(a1-6)]Man(b1-4)GlcNAc(b1-4)GlcNAc
# In short: as §1
# [18] = molecular target: Gal(b1-4)GlcNAc(b1-3)Gal(b1-4)GlcNAc(b1-3)Gal(b1-4)GlcNAc(b1-2)[Gal(b1-4)GlcNAc(b1-3)Gal(b1-4)GlcNAc(b1-3)Gal(b1-4)GlcNAc(b1-6)]Man(a1-6)[Gal(b1-4)GlcNAc(b1-3)Gal(b1-4)GlcNAc(b1-3)Gal(b1-4)GlcNAc(b1-2)Man(a1-3)]Man(b1-4)GlcNAc(b1-4)[Fuc(a1-6)]GlcNAc
# In short: as §1
# [19] = molecular target: Gal(b1-4)GlcNAc(b1-3)Gal(b1-4)GlcNAc(b1-3)[Gal(b1-4)GlcNAc(b1-3)Gal(b1-4)GlcNAc(b1-6)]GalNAc
# In short: as §1
# [20] = molecular target: Gal(b1-4)GlcNAc(b1-3)Gal(b1-4)GlcNAc(b1-6)[Gal(b1-3)]GalNAc
# In short: as §1
# [21] = molecular target: Gal(b1-4)GlcNAc(b1-6)Gal(b1-4)GlcNAc
# In short: as §1
# [22] = molecular target: Gal3S(b1-4)[Fuc(a1-3)]GlcNAc
# In short: as §1
binder,measurement,setting,value
MpL2 (Macrolepiota procera) (protein) MSTQVSSGQTYKITNVKAGTVIRLSGEDNKSIIGYPYHSGKNQQWTFNWTGKAWTLRSASSGSYLGIEGTPADGTRLVAVNDPFEWHIWRDEANENAFRIFVPFTNYNLDLSGYGDTTPGTPVQLWWTWEGLHQTWTIDRP,glycan array binding signal (z-score),[1],-0.233
same,glycan array binding signal (z-score),[2],0.051
same,glycan array binding signal (z-score),Fuc(a1-2)Gal(b1-4)GlcNAc,-0.202
same,glycan array binding signal (z-score),[3],0.129
same,glycan array binding signal (z-score),[4],0.092
same,glycan array binding signal (z-score),[5],-0.533
same,glycan array binding signal (z-score),[6],-0.092
same,glycan array binding signal (z-score),[7],-0.256
same,glycan array binding signal (z-score),[8],0.212
same,glycan array binding signal (z-score),Gal(a1-2)Gal,-0.294
same,glycan array binding signal (z-score),Gal(b1-3)Gal,0.078
same,glycan array binding signal (z-score),Gal(b1-3)GalNAc(b1-3)Gal,-0.315
same,glycan array binding signal (z-score),[9],10.4
same,glycan array binding signal (z-score),[10],10.8
same,glycan array binding signal (z-score),[11],4.13
same,glycan array binding signal (z-score),[12],-0.978
same,glycan array binding signal (z-score),[13],-0.42
same,glycan array binding signal (z-score),[14],-0.633
same,glycan array binding signal (z-score),[15],2.6
same,glycan array binding signal (z-score),[16],2.5
same,glycan array binding signal (z-score),[17],2.57
same,glycan array binding signal (z-score),[18],2.85
same,glycan array binding signal (z-score),[19],2.76
same,glycan array binding signal (z-score),[20],1.3
same,glycan array binding signal (z-score),[21],-1.1
same,glycan array binding signal (z-score),[22],-0.293
